# Compound activity deposited in PubChem BioAssay by Broad Institute.
# A selection: hits, their analogues and other compounds. The true share with any hit is near 3%.
# MITF act – activators of MITF-driven TRPM1 promoter activity in SK-MEL-5 cells; SK-MEL-5 TRPM1-promoter luciferase, 24 h; % of positive control, neutral wells = 0; activation, % at 12.5 µM; 300,000 tested, 0.75% active;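 active = mean activation of at least 80% with every replicate also reaching 80%; inconclusive = mean reaches 80% but some replicate falls short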;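 note: 0% = neutral control wells and 100% = parthenolide positive control wells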
# Wnt bcat act – activators of Wnt/beta-catenin signaling | activation, % at 9.35 µM | Wnt/beta-catenin reporter cell assay, activator, plate reader | 300,000 tested, 1.2% active; in the data active = activation above about 30%, passing the limit was not always enough; inconclusive = no clear call, values can overlap the other calls;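 note: 0% = neutral control wells and 100% = positive control wells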
# Vif inh – HIV Vif inhibition; HEK293T cells, Vif self-association by quenched fluorescence, imaging, 24 h; inhibition, % at 7.49 µM; 340,000 tested, 0.35% active; AID 602346; in the data active = inhibition above about 50%, passing the limit was not always enough; inconclusive = no clear call, values can overlap the other calls; inactive = below about 31%
# esBAF inh – inhibitors of esBAF chromatin remodeling in mouse ES cells; Bmi1-luciferase knock-in reporter, 24 h; 100% = twice the neutral-well signal; reporter increase, % at 12.5 µM; 350,000 tested, 2% active; AID 602393; in the data active = activation above about 40%; inconclusive = no clear call, values can overlap the other calls;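 note: 0% = median of the plate's neutral control wells and 100% = double that signal; a rise in the Bmi1 reporter signal indicates esBAF inhibition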
# Glyco luc inh – blocks N-linked glycosylation in D54 reporter cells. D54 ERlucT glycosylation luciferase reporter, 24 h; percent of 100 nM tunicamycin response. reporter increase, % at 12.5 µM. 360,000 tested, 0.23% active. AID 588692;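 active = mean luciferase reporter signal, scaled so untreated is 0 and the glycosylation-blocking control 100, at or above a set limit in every replicate; inconclusive = mean reaches the limit but not every replicate does; inactive = mean below the limit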;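 note: luciferase carries N-glycosylation sites so blocking glycosylation raises the light; 0% = median of neutral control wells and 100% = median of 100 nM tunicamycin wells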
# PfHsp90 yeast 2 – reduces growth (ATP signal) of yeast expressing P. falciparum Hsp90; S. cerevisiae expressing PfHsp90, BacTiter-Glo ATP, 48 h; yeast lacking PDR1 and PDR3 efflux regulators; inhibition, % at 9.4 µM; 310,000 tested, 0.32% active; AID 504621;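 active = every replicate shows inhibition above about 80%, whatever the replicate mean, limit read from the data; inconclusive = mean inhibition reaches the set limit but some replicate falls short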;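 note: 0% = DMSO neutral controls and 100% = 20 µM radicicol positive controls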
# * = called active by the depositor; ? = inconclusive; . = no result shown; ! = not confirmed by another sample.
SMILES,MITF act,Wnt bcat act,Vif inh,esBAF inh,Glyco luc inh,PfHsp90 yeast 2
NC(=O)Cc1c[nH]c2cccc(O)c12,.,36*,10,-2,1,.
COc1ccc(C(=O)c2ccc(OC)cc2O)c(O)c1,75,24,32,50*,-1,-8
O=C(COC(=O)CSc1ccccc1)NNC(=O)c1ccc([N+](=O)[O-])cc1,0,-1,4,-3,-1,-11
O=C(CN(Cc1ccco1)C(=O)Cn1nnc(-c2cccs2)n1)NCc1ccccc1,-5,.,11,10,1,-21
O=C(NC1CCCC1)c1cc2ccccc2o1,24,27,0,.,-1,-21
C=C(C)c1sc(-c2ccccc2)nc1C,.,-3,.,.,.,.
CCCOc1ccc(N/C=C/C(=O)c2ccc(OC)c(OC)c2)cc1,14,1,0,3,0,-2
CC(OCCN(C)C)C(=O)C12CC3CC(CC(C3)C1)C2 (stereo unspecified),.,2,5,.,-1,.
Cc1ccc(S(=O)(=O)N2CCC(C(=O)C3C(=O)CCCC3=O)CC2)cc1,-3,-1,8,.,2,-15
COc1ccc(/C=C/C(=O)c2cc3c(cc2N)OCO3)cc1,57,52*,-2,.,-3,-46
COc1ccc(S(=O)(=O)N2CCOCC2)cc1NC(=O)Cc1ccsc1,-5,0,1,-2,2,27
O=C(Nc1cccc(-c2nc3cccnc3s2)c1)c1ccco1,42,8,97*,36,3,-43
CC(=O)c1cccc(NC(=O)N2CCCC2C(=O)NCc2ccc(C)cc2)c1 (stereo unspecified),-7,.,-4,-1,1,1
c1ccc(-c2noc(-c3ccc4c(c3)OCO4)n2)cc1,3,12,.,.,-18,-24
C[C@H](CO)N1C[C@H](C)[C@@H](CN(C)C(=O)Nc2ccc(F)cc2)Oc2ccc(NC(=O)Nc3cccc4ccccc34)cc2C1=O,.,.,.,3,.,.
O=C(O)c1ccc(-c2ccccc2)[nH]1,-4,-1,-8,7,-2,.
O=C(CO/N=C/c1ccccc1OC(F)F)NC1CCCCC1,0,-1,27,.,-2,18
O=C(NCc1csc2ccc(Cl)cc12)Nc1ccccc1,.,28,-6,-4,-2,-7
O=C(COc1ccccc1F)Nc1ccc2c(c1)OCCO2,76,19,-3,-20,-8,-10
N#Cc1c(-c2ccc(F)cc2)c2c([nH]c1=O)-c1ccccc1OC2,.,-2,4,.,1,18
O=C(O)c1cccc(N2C(=O)c3cc4cccc(Br)c4cc3C2=O)c1,-5,2,-8,-6,2,-86
Cc1ccc(Nc2ncc3c(n2)CC(C)CC3=O)c(C)c1 (stereo unspecified),.,52*,-4,.,-9,-2
Cc1ccc(NC(=S)NC(=O)c2ccc(Br)o2)c(C)c1,88*,9,4,.,-1,-5
COc1ccc(-n2c(=O)c(CCC(=O)NCCc3ccccc3F)nc3ccccc32)cc1,7,5,3,11,-5,9
Cc1ccc(OCC(=O)O/N=C(\N)c2cccnc2)cc1,37,14,5,.,2,3
SMILES,MITF act,Wnt bcat act,Vif inh,esBAF inh,Glyco luc inh,PfHsp90 yeast 2
O=C(Nc1cccc(Cl)c1)c1csc(COCCO)n1,.,25,.,47*,1,.
N/C(=N\c1nc2ccccc2o1)NC(=O)c1cccc(Br)c1,.,4,-7,.,-6,.
Cc1c(NC(=O)c2ccc(-c3ccc([N+](=O)[O-])cc3Cl)o2)c(=O)n(-c2ccccc2)n1C,-9,-1,0,.,-1,21
COc1ccc(OCc2nnc(SCC(=O)Nc3cccc(Cl)c3)o2)cc1,-2,-1,51*,-4,4,-5
CC1CCCCC1NC(=O)COc1ccccc1C#N (stereo unspecified),6,8,-9,53*,0,15
O=C(Nc1ccc(Br)cn1)c1ccc2ccccc2c1,.,17,2,56*,3,-1
Cc1cc(C)cc(NC(=O)c2cc(=O)c3ccccc3o2)c1,2,-14,-2,.,-1,-5
N/C(=N\OC(=O)c1ccco1)c1ccccc1,95*,36*,2,?,-7,-17
COc1ccc(NC(=O)Nc2ccccc2OC)cc1,?,16,.,48*,-1,8
Clc1ccc(/C=N/Nc2ncnc3nc[nH]c23)cc1,187*,0,0,11,1,15
C[C@@H]1CN([C@H](C)CO)C(=O)c2cccc(NS(=O)(=O)c3ccc(F)cc3)c2O[C@H]1CN(C)C(=O)Nc1ccccc1,.,.,.,1,.,.
Cc1ccc2c(c1)N(CCC(=O)NCc1ccccn1)C(=O)CO2,.,.,-11,-2,1,29
CCOC(=O)[C@]12CCCC=C1N(Cc1ccc3c(c1)OCO3)C(=O)[C@H](CC(=O)NCc1cccc(C(F)(F)F)c1)C2,.,-3,.,.,.,.
Cc1ccc2c(c1)C(=O)N1[C@H]3c4cc(C)ccc4OC[C@@H]3[C@H](c3ccccc3)[C@]1(C)C(=O)N2,-21,2,-4,2,24,-109
Cc1cc(N2CCN(c3ccc([N+](=O)[O-])c4cccnc34)CC2)c2ccccc2n1,-76,.,7,.,105*,1
CCc1ccccc1NC(=O)CNC(=O)CNC(=O)C1CCCCC1,-7,-1,-13,0,3,-8
CN(C)S(=O)(=O)c1ccc(NC(=O)/C=C/c2ccccc2Cl)cc1,43,2,-2,.,-1,-22
O=C(NCC1CCCO1)c1ccc(COc2ccccc2)cc1 (stereo unspecified),21,9,-6,49*,-1,-26
CC(C)C(NS(=O)(=O)c1cccs1)C(=O)NCCN1CCN(c2ccccc2)CC1 (stereo unspecified),-5,.,2,7,1,25
COc1ccc(NC(=O)C2C(=O)N(CCO)C3(C)CC2c2ccccc2O3)cc1 (stereo unspecified),2,5,7,26*!,0,13
O=C(/C=C/c1ccco1)NC(=S)Nc1ccccc1O,48,3,3,.,0,-56
COc1ccc([C@@H](C)NC(=O)c2ccc3oc(C(C)C)nc3c2)cc1,55,18,-2,64*,2,9
CCOC(=O)c1ccc(NC(=O)N2CCCCC2)cc1,101*,.,.,38,-2,27
COc1ccc(C(=O)Nc2cnc(NC(=O)c3cccs3)cc2C)cc1,14,6,4,47*,-1,1
C[C@@H]1CN([C@@H](C)CO)S(=O)(=O)c2ccc(C#CC3CCCC3)cc2O[C@@H]1CN(C)S(C)(=O)=O,.,.,.,11,.,.
Cc1ccc(COc2ccccc2C(=S)N2CCCC2)cc1,19,2,45,55*,1,-24
